Screening data deposited in PubChem by National Center for Advancing Translational Sciences (NCATS).
D1 PAM = potentiators of human D1 dopamine receptor. P21728. HEK293 TREx D1 cells, calcium flux, dopamine EC20 potentiation. potentiation, % at 10 µM. hit rate 0.036% among 360,000; in the data active means potentiation above about 30%; further: 0% is about no effect
TRHR enhancer = allosterically enhances the human TRH receptor | P34981 | TRHR cells, fluo-8 calcium fluorescence, EC20 TRH enhancement | enhancement, % at 2 µM | hit rate 0.66% among 360,000 | AID 493056; in the data active means enhancement above about 30%; further: 0% is about no effect
Target sequence (P34981 whole entry, looked up): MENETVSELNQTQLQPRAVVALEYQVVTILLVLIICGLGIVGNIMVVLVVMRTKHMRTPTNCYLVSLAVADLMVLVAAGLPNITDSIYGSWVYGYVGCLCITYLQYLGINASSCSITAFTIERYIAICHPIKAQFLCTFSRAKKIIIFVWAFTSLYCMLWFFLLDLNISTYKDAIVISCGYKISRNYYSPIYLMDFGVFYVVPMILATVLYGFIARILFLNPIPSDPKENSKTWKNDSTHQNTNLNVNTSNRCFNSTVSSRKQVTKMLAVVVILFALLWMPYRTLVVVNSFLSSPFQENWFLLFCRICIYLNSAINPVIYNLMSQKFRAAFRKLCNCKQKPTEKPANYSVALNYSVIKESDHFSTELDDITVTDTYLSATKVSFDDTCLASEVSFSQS
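TRHR-expressing cells loaded with fluo-8 calcium dye were read kinetically (ex 480/em 530) during compound addition, then stimulated with an EC20 of TRH (10 nM final). Enhancement of the Gq-mediated intracellular calcium response was scored.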
TRHR ag = TRH receptor (human) agonism. hit rate 0.18% among 360,000. TRHR cells, calcium flux fluo-8, FDSS agonist mode. AID 493084. activation, % at 2 µM. P34981; further: 0% is about no effect
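Agonist-mode FDSS calcium read (Ex 480/Em 530, 1 s cycles) in 1536-well TRHR cells with fluo-8 dye, after 10-cycle baseline and 23 nL compound addition; TRH at EC20 (10 nM final) added afterwards for the enhancer phase.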
D1 antagonist = antagonists of human D1 dopamine receptor; HEK293 TREx D1 cells, calcium flux, dopamine EC80; hits give low values; activity change, negative = inhibition, % at 10 µM; hit rate 3.2% among 360,000; AID 504652; in the data active means activity change below about -30%; further: on the % scale 0 is the no-effect control and ±100 the full control effect
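Compound effects on dopamine-evoked calcium signalling were measured in tetracycline-induced HEK293 Trex D1 cells. Dopamine at EC80 followed a 180 s compound pre-read, and fluorescence was tracked kinetically for 180 s more.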
D1 agonist = agonists of human D1 dopamine receptor. hit rate 1% among 360,000. AID 504660. activation, % at 2 µM. HEK293 T-REx D1 cells, calcium flux, agonist mode. P21728; further: 0% is about no effect
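Inducible HEK293 T-REx D1 cells, force-coupled to calcium signalling, were plated at 4000 cells/well with tetracycline and held overnight at 30 C. After no-wash calcium dye loading, compound-evoked calcium rise over 180 s flagged agonists.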
Active calls of the source: *; . = no result shown; ! = a repeat was not active. This is a sample that favours compounds with a hit; in the whole collection about 4.6% have one here. Unless noted, no stated cut-off is given here; in the data, active means activation above about 30%; inactive means the rest.

SMILES	D1 PAM	TRHR enhancer	TRHR ag	D1 antagonist	D1 agonist
Cc1cccc(C)c1OCC(=O)N=Nc1c(O)[nH]c2ccc(Br)cc12	-4	3	0	15	1
Cc1ccc(CC(NC(=O)c2ccccc2)C(=O)NCC(=O)O)cc1 (configuration not stated)	5	35*	0	-2	0
Cc1ccc(Cl)cc1N1CCN(S(=O)(=O)c2cn(C)cn2)CC1	-4	0	-1	-35*	13
O=C(CN1C(=O)/C(=C\c2ccccc2Cl)Sc2ccccc21)NCCCN1CCOCC1	-9	-4	2	-1	17
CCOC(=O)C1CCCN(c2nc3ccccc3nc2C(C#N)C(=O)NCc2ccccc2)C1 (configuration not stated)	-9	1	5	-3	33*
O=C(O)CC(NS(=O)(=O)c1ccc(Br)s1)c1ccccc1 (configuration not stated)	3	-11	1	-4	1
O=C(C1CCCCN1S(=O)(=O)c1ccccc1)N1CCN(C(c2ccccc2)c2ccccc2)CC1 (configuration not stated)	2	-2	0	-30*	8
CC1Cc2cc(S(=O)(=O)N3CCC(C(=O)N4CCN(c5ccccc5F)CC4)CC3)ccc2N1C(=O)C1CC1 (configuration not stated)	-8	-6	0	-24	5
CC(NC(=O)C1CCN(C(=O)c2ccc(F)cc2)CC1)c1ccc(-n2ccnc2)cc1 (configuration not stated)	.	3	0	2	2
[O-][N+]1=c2ccc(Nc3ccccc3)cc2=NC12CCCCC2	-10	1	1	-55*	1
CC(=O)c1cccc(N(C(=O)Cn2nnc3ccccc32)C(C(=O)NCc2ccccc2)c2ccc(F)cc2)c1 (configuration not stated)	0	7	-1	7	9
O=C1/C(=C/c2ccc(O)c(O)c2)Oc2cc(O)ccc21	-6	-4	11	12	46*
Cc1cc(NC(=O)c2cccs2)no1	1	-1	0	3	2
COc1ccc(OC)c(CNC(=O)CCCn2ccc3cc(S(=O)(=O)N4CCCC4)ccc32)c1	-1	-3	0	-33*!	4
C=CCc1cc(C=O)cc(OC)c1OCc1ccc(Cl)cc1	-11	-8	0	-1	6
CCCCCc1ccc(OCCOCCn2c[n+](C)c3ccccc32)c(CCCCC)c1	-10	12	-1	16	129*
COc1ccc(NC(=O)CCN2CCN(S(=O)(=O)c3ccc(C(C)C)cc3)CC2)cc1	0	2	-2	-3	-1
Cn1c(SCC(=O)NC(=O)NCc2ccco2)nnc1-c1ccccc1	4	2	0	5	1
CN(C(=O)NCc1noc2ccccc12)c1cccc(Cl)c1	-8	-9	0	5	2
COc1ccc(Nc2ncnc3onc(-c4ccc(Cl)cc4)c23)cc1Cl	-1	-9	1	-9	5
CCOC(=O)c1c(C)[nH]c(C)c1S(=O)(=O)NCCc1ccco1	-2	-8	-1	-8	3
CCOc1ccccc1CNC(=O)Cn1nc(N2CCN(c3ccccc3)CC2)ccc1=O	0	-5	0	-14	2
COc1ccc([C@H]2CC(=O)C=C(c3ccc(Cl)c(C(F)(F)F)c3)C2)cc1OC	3	10	0	20	0
COc1ccc(C(=O)NC(=S)N(C)C2CCCCC2)cc1Br	18	2	0	-17	1
O=C(OCC(=O)C12CC3CC(CC(C3)C1)C2)c1ccc(O)cc1O	43*	-6	0	-1	93*
SMILES	D1 PAM	TRHR enhancer	TRHR ag	D1 antagonist	D1 agonist
COc1cccc(C(=O)Nc2ccc(-n3nncc3-c3ccc(Br)cc3)cc2)c1OC	1	4	0	-21	-3
CC(=O)N1c2ccc(S(=O)(=O)N3CCC(C(=O)N4CCN(c5cc(Cl)ccc5C)CC4)CC3)cc2CC1C (configuration not stated)	-2	-2	1	-33*	8
COc1ccc([C@H]2CC(=O)C=C(c3ccc(Cl)c(F)c3)C2)cc1	0	0	1	0	4
CCOC(=O)CSc1nc2ccc(NC(=O)COc3ccc(F)cc3)cc2s1	-1	1	-1	2	5
COCCc1nc2ccc(C(=O)N(C)Cc3cccc(-n4nc(C)cc4C)c3)cc2o1	-3	0	0	27	0
COc1cscc1C(=O)O	1	2	1	42	5
COC(=O)c1c(NC(=O)c2nc(SCc3ccc(C)cc3)ncc2Cl)sc2c1CCCC2	1	-4	1	-1	1
Cc1cc(C)cc(NC(=O)N2CCN(c3cc(-c4noc(C)n4)ccc3C)CC2)c1	0	-2	0	-17	1
CCOC(=O)N1CCN(Cc2nc3cc(NC(=O)c4ccc(OC)cc4)ccc3n2C(C)C)CC1	-3	-21	0	-39*	1
O=C(NCC(c1ccco1)N1CCCCC1)c1ccc(NS(=O)(=O)c2ccc(F)cc2)cc1 (configuration not stated)	-5	7	-1	-3	4
O=C(Nc1cccc(-c2nc3ccccc3s2)c1)c1cc(-n2cnnc2)ccc1Cl	-5	-8	0	-6	3
Cc1ccc(NC(=S)N2CCC(N(C)CC3CCCO3)CC2)cc1 (configuration not stated)	-4	-3	-1	-40*	-1
CCOC(=O)Cc1csc(NS(=O)(=O)c2cccc([N+](=O)[O-])c2)n1	0	36*	0	-1	2
Cc1cccc(C)c1OCCCCn1c(C2CC(=O)N(c3ccc(F)cc3)C2)nc2ccccc21 (configuration not stated)	0	-3	3	-10	36*
COc1ccc(-n2nc([N+](=O)[O-])c(=NCCc3cccc(C)c3)n2O)cc1	3	4	-2	-35*	4
C=CCNC(=O)c1cc(C(=O)C(C)c2ncc(C(F)(F)F)cc2Cl)c[nH]1 (configuration not stated)	3	6	-1	-2	36*
COCCn1c(=NC(=O)CCS(=O)(=O)c2ccccc2)sc2cc(F)ccc21	1	-9	0	-9	9
CN(CC(=O)Nc1ccccc1Cl)C(=O)Cn1nnc(-c2ccc(F)cc2)n1	-3	-4	0	-47*	1
C=C1CCC[C@]2(C)C[C@H]3OC(=O)C(CN[C@@H](C)c4ccccc4)[C@H]3CC12 (some centres not stated)	-2	0	2	29	36*
O=C(NN1CCCCC1)c1cccc(COc2ccc(Cl)cc2)c1	-3	2	1	-31*	5
O=C1NC(=O)/C(=C/c2ccc(OS(=O)(=O)c3ccc(F)cc3F)cc2)N1	-1	5	-2	-31*	6
COc1ccc(Br)c(C(=O)Nc2cc3c(cc2N2CCCCC2)n(C)c(=O)c(=O)n3C)c1	0	-6	1	-2	7
O=C(CCn1ccc2cc(S(=O)(=O)N3CCCC3)ccc21)NCc1ccccc1Cl	-2	-4	0	-15	7
Cc1ccc(C)c(NC(=O)Cn2c(=O)n(Cc3cccs3)c(=O)c3cccnc32)c1	-4	-5	0	1	-1
